Experimental data published in PubChem BioAssay AID1159580 (chemical genetic matrix, 2015).
The whole screen tested about 5,500 compounds, of which about 2,000 (36%) were called active. Inconclusive results (about 18%) are left out. Rule as the data show it: active = normalized growth mostly below about 0.91 (no sharp cut-off); inconclusive = no clear call, values can overlap the other calls; inactive = mostly above about 0.92. The list shows a part of the results.

Experiment: chemical genetic growth profiling, strain panel (AID 1159580);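 also: tested at 20 µM; growth read once vehicle control cultures reached saturation at 30 °C; 1 = growth at the plate median or of vehicle wells; lower values mean less growth of the strain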
Conditions: growth OD

Measured: normalized growth

CC(=O)N[C@@H](CCC(=O)O)C(=O)O
inactive: S. cerevisiae deletion strains, locus YJR075W, strain HOC1, active compounds read low 1 | S. cerevisiae deletion strains, locus YKL009W, strain mrt4, active compounds read low 1.06 | S. cerevisiae deletion strains, locus YKL068W, active compounds read low 0.995 | S. cerevisiae deletion strains, locus YKL085W, strain MDH1 (second series), active compounds read low 1.01 | S. cerevisiae deletion strains, locus YKL085W, strain MDH1, active compounds read low 1.01 | S. cerevisiae deletion strains, locus YKL160W, strain elf1, active compounds read low 1.04 | S. cerevisiae deletion strains, locus YKL190W, strain CNB1, active compounds read low 1.01 | S. cerevisiae deletion strains, locus YKR001C, strain vps1, active compounds read low 1.01 | S. cerevisiae deletion strains, locus YKR026C, strain gcn3, active compounds read low 1.01 | S. cerevisiae deletion strains, locus YKR091W, strain srl3, active compounds read low 1.02 | S. cerevisiae deletion strains, locus YLL001W, strain dnm1, active compounds read low 0.996 | S. cerevisiae deletion strains, locus YLL026W, active compounds read low 1.01 | S. cerevisiae deletion strains, locus YLL041C, strain sdh2, active compounds read low 1.03 | S. cerevisiae deletion strains, locus YLR027C, strain aat2, active compounds read low 1.02 | S. cerevisiae deletion strains, locus YLR039C, strain RIC1, active compounds read low 1.02 | S. cerevisiae deletion strains, locus YLR058C, strain SHM2, active compounds read low 0.999 | S. cerevisiae deletion strains, locus YLR102C, strain apc9, active compounds read low 1.01 | S. cerevisiae deletion strains, locus YLR113W, strain HOG1, active compounds read low 0.999 | S. cerevisiae deletion strains, locus YLR221C, strain rsa3, active compounds read low 1 | S. cerevisiae deletion strains, locus YLR258W, strain gsy2, active compounds read low 1.03 | S. cerevisiae deletion strains, locus YLR262C, strain YPT6 (second series), active compounds read low 1.03 | S. cerevisiae deletion strains, locus YLR262C, strain YPT6, active compounds read low 0.998 | S. cerevisiae deletion strains, locus YLR268W, strain sec22, active compounds read low 1.06 | S. cerevisiae deletion strains, locus YLR320W, strain mms22, active compounds read low 1.01 | S. cerevisiae deletion strains, locus YLR330W, strain CHS5, active compounds read low 1.01 | S. cerevisiae deletion strains, locus YLR342W, strain FKS1 (second series), active compounds read low 1.05 | S. cerevisiae deletion strains, locus YLR342W, strain FKS1, active compounds read low 1.01 | S. cerevisiae deletion strains, locus YLR357W, strain rsc2, active compounds read low 0.997 | S. cerevisiae deletion strains, locus YLR370C, strain arc18, active compounds read low 1.02 | S. cerevisiae deletion strains, locus YLR371W, strain rom2, active compounds read low 1 | S. cerevisiae deletion strains, locus YLR384C, strain iki3, active compounds read low 1.01 | S. cerevisiae deletion strains, locus YLR418C, strain cdc73, active compounds read low 1.01 | S. cerevisiae deletion strains, locus YML016C, strain PPZ1, active compounds read low 1 | S. cerevisiae deletion strains, locus YML032C, strain rad52, active compounds read low 1.03 | S. cerevisiae deletion strains, locus YML120C, strain ndi1, active compounds read low 1.01 | S. cerevisiae deletion strains, locus YML124C, strain tub3, active compounds read low 1.01 | S. cerevisiae deletion strains, locus YMR058W, strain fet3, active compounds read low 1.02 | S. cerevisiae deletion strains, locus YMR078C, strain ctf18, active compounds read low 1.01 | S. cerevisiae deletion strains, locus YMR125W, strain sto1, active compounds read low 1.01 | S. cerevisiae deletion strains, locus YMR129W, active compounds read low 1.01 | S. cerevisiae deletion strains, locus YMR205C, strain PFK2, active compounds read low 1.01 | S. cerevisiae deletion strains, locus YMR223W, strain ubp8, active compounds read low 1 | S. cerevisiae deletion strains, locus YMR231W, strain pep5, active compounds read low 1.02 | S. cerevisiae deletion strains, locus YMR263W, strain SAP30, active compounds read low 1.01 | S. cerevisiae deletion strains, locus YMR307W, strain GAS1, active compounds read low 1.04 | S. cerevisiae deletion strains, locus YNL067W, strain RPL9B, active compounds read low 1.01 | S. cerevisiae deletion strains, locus YNL071W, strain lat1, active compounds read low 1.02 | S. cerevisiae deletion strains, locus YNL153C, strain GIM3, active compounds read low 1.01 | S. cerevisiae deletion strains, locus YNL183C, strain NPR1, active compounds read low 0.907 | S. cerevisiae deletion strains, locus YNL209W, strain ssb2, active compounds read low 1.03 | S. cerevisiae deletion strains, locus YNL233W, strain BNI4, active compounds read low 1.01 | S. cerevisiae deletion strains, locus YNL248C, strain rpa49, active compounds read low 1.02 | S. cerevisiae deletion strains, locus YNL250W, strain rad50, active compounds read low 1 | S. cerevisiae deletion strains, locus YNL271C, strain bni1, active compounds read low 1.02 | S. cerevisiae deletion strains, locus YNL298W, strain CLA4, active compounds read low 1.01 | S. cerevisiae deletion strains, locus YNL307C, strain MCK1, active compounds read low 1.02 | S. cerevisiae deletion strains, locus YNL322C, strain KRE1 (second series), active compounds read low 1.01 | S. cerevisiae deletion strains, locus YNR049C, strain mso1, active compounds read low 1.02 | S. cerevisiae deletion strains, locus YNR052C, strain pop2, active compounds read low 1.02 | S. cerevisiae deletion strains, locus YOL006C, strain TOP1, active compounds read low 1.06 | S. cerevisiae deletion strains, locus YOL012C, strain htz1 0.888 | S. cerevisiae deletion strains, locus YOL147C, strain pex11, active compounds read low 1.01 | S. cerevisiae deletion strains, locus YOR001W, strain rrp6, active compounds read low 0.988 | S. cerevisiae deletion strains, locus YOR061W, strain CKA2, active compounds read low 1.01 | S. cerevisiae deletion strains, locus YOR069W, strain VPS5, active compounds read low 1.01 | S. cerevisiae deletion strains, locus YOR070C, strain gyp1, active compounds read low 1.03 | S. cerevisiae deletion strains, locus YOR080W, strain dia2, active compounds read low 1.04 | S. cerevisiae deletion strains, locus YOR083W, strain WHI5, active compounds read low 1.03 | S. cerevisiae deletion strains, locus YOR106W, strain vam3, active compounds read low 1.03 | S. cerevisiae deletion strains, locus YOR136W, strain idh2, active compounds read low 0.993 | S. cerevisiae deletion strains, locus YOR144C, strain elg1, active compounds read low 1.01 | S. cerevisiae deletion strains, locus YOR184W, strain ser1, active compounds read low 1.02 | S. cerevisiae deletion strains, locus YOR231W, strain MKK1, active compounds read low 0.973 | S. cerevisiae deletion strains, locus YOR265W, strain rbl2, active compounds read low 1.01 | S. cerevisiae deletion strains, locus YOR270C, strain vph1, active compounds read low 1.11 | S. cerevisiae deletion strains, locus YOR290C, strain snf2, active compounds read low 1.05 | S. cerevisiae deletion strains, locus YOR316C, strain cot1, active compounds read low 1 | S. cerevisiae deletion strains, locus YPL051W, strain arl3, active compounds read low 1.03 | S. cerevisiae deletion strains, locus YPL055C, strain LGE1, active compounds read low 0.977 | S. cerevisiae deletion strains, locus YPL078C, strain atp4, active compounds read low 1.03 | S. cerevisiae deletion strains, locus YPL106C, strain sse1, active compounds read low 1.02 | S. cerevisiae deletion strains, locus YPL240C, strain hsp82, active compounds read low 1.03 | S. cerevisiae deletion strains, locus YPL256C, strain CLN2, active compounds read low 0.956 | S. cerevisiae deletion strains, locus YPR119W, strain clb2, active compounds read low 1 | S. cerevisiae deletion strains, locus YPR141C, strain kar3, active compounds read low 1.01 | S. cerevisiae deletion strains, locus YPR163C, strain tif3, active compounds read low 1.01 | S. cerevisiae deletion strains, locus YPR167C, strain met16, active compounds read low 1 | S. cerevisiae deletion strains, strain wtn01, active compounds read low 1.02 | S. cerevisiae strains, strain wild type, active compounds read low 1.01
